# Laboratory results from PMC7862700, “An all-to-all approach to the identification of sequence-specific readers for epigenetic DNA modifications on cytosine”.
# How the values were obtained:
# Assay in all cases: DAPPL (digital affinity profiling via proximity ligation, sequencing); 10 mM Tris-HCl pH 7.5, 50 mM NaCl, 1 mM DTT, 4% glycerol, room temperature, 30 min; GST-TFs on glutathione beads, 16-mer random dsDNA library, 0.1% formaldehyde crosslink after washing; high values mean tight binding
# [1] = target: ETV5 (Homo sapiens, UniProt P41161 1-510); details: protein: recombinant; tags: N-terminal GST; dsDNA, one strand shown
# How it was run: (§1)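 The binding signal reported is, for every hexamer, its read frequency for a factor over its read frequency for the tag-only sample. Reads came from pools of yeast-expressed, GST-fused human transcription factors on glutathione beads, barcoded with DNA and mixed with that sample, which were incubated with 200 nmole of a random double-stranded 16-mer DNA library in Tris/NaCl/DTT/glycerol buffer at room temperature for 30 min. After washing, the pools were crosslinked with 0.1% formaldehyde, proximity-ligated with BsaI/T4 ligase for 1 h at 37 °C, PCR-amplified and sequenced on an Illumina NextSeq500.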
# [2] = target: HSF1 (Homo sapiens, UniProt Q00613 1-529); details: protein: recombinant; tags: N-terminal GST; chain copies: 3; dsDNA, one strand shown
# How it was run: as §1
# [3] = target: T1, SPIC (Homo sapiens, UniProt Q8N5J4 1-248); details: protein: recombinant; tags: N-terminal GST; dsDNA, one strand shown
# T1 sequence: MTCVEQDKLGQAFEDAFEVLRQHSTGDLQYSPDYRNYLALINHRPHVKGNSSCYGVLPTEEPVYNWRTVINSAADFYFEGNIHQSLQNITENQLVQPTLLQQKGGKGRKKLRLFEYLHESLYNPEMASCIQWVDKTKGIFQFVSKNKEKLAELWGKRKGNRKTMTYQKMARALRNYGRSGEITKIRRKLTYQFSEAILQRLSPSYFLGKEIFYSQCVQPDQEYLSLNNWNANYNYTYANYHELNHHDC
# How it was run: as §1
# [4] = target: T2, ELK4 (Homo sapiens, UniProt P28324-2 1-405); details: protein: recombinant; tags: N-terminal GST; dsDNA, one strand shown
# T2 sequence: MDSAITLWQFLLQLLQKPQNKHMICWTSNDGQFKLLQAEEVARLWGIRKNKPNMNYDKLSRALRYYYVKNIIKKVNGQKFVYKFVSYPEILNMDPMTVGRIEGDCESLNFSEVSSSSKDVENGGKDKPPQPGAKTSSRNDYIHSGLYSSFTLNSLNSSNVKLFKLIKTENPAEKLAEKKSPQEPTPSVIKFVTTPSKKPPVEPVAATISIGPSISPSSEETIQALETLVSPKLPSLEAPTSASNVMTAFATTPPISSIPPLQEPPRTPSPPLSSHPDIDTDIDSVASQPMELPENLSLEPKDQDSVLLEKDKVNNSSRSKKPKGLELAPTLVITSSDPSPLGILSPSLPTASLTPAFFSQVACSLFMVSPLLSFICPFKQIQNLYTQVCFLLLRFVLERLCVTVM
# How it was run: as §1
# [5] = target: T3, ETV2 (Homo sapiens, UniProt O00321 1-342); details: protein: recombinant; tags: N-terminal GST; dsDNA, one strand shown
# T3 sequence: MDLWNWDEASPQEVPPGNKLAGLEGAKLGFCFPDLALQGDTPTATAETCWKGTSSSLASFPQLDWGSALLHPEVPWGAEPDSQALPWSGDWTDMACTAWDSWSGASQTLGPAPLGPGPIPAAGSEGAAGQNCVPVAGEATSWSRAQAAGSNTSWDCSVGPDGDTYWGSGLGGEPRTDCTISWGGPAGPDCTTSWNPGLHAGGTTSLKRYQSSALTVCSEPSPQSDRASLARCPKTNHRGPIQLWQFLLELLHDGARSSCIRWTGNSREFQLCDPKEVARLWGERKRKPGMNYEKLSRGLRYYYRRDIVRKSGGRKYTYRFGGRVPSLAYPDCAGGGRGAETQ
# How it was run: as §1
# [6] = target: CRX (Homo sapiens, UniProt O43186 1-299); details: protein: recombinant; tags: N-terminal GST; dsDNA, one strand shown
# How it was run: as §1
# [7] = target: ETV1 (Homo sapiens, UniProt P50549 1-477); details: protein: recombinant; tags: N-terminal GST; dsDNA, one strand shown
# How it was run: as §1
# [8] = target: T4, ERF (Homo sapiens, UniProt P50548 1-548); details: protein: recombinant; tags: N-terminal GST; dsDNA, one strand shown
# T4 sequence: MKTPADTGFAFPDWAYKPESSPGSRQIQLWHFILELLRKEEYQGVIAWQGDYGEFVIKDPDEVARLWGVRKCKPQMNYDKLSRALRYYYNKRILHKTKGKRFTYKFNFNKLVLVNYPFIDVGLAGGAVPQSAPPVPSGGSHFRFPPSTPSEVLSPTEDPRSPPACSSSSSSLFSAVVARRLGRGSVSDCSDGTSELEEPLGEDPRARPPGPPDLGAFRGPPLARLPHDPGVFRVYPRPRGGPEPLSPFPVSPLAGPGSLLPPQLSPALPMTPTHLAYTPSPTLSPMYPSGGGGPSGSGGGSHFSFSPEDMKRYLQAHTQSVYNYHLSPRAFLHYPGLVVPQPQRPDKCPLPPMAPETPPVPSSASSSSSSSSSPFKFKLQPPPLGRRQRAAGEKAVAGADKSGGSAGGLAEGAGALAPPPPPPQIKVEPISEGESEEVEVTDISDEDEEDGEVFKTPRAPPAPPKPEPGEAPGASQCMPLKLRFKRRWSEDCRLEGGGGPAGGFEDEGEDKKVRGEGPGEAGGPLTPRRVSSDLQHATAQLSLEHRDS
# How it was run: as §1
# [9] = target: T5, ETS2 (Homo sapiens, UniProt P15036 1-469); details: protein: recombinant; tags: N-terminal GST; dsDNA, one strand shown
# T5 sequence: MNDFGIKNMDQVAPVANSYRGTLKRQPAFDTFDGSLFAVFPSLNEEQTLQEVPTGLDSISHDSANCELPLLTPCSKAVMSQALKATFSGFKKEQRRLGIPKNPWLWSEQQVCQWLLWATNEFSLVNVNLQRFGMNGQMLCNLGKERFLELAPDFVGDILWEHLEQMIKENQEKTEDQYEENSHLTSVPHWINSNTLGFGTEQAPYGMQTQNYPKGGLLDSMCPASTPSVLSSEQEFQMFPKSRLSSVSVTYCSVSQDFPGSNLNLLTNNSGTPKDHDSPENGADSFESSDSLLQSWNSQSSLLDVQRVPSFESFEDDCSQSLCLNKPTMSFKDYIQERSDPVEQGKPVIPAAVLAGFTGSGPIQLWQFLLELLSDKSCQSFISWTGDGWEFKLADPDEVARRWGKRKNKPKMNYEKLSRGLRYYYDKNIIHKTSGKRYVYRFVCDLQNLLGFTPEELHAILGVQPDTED
# How it was run: as §1
# [10] = target: T6, SPDEF (Homo sapiens, UniProt O95238 1-335); details: protein: recombinant; tags: N-terminal GST; dsDNA, one strand shown
# T6 sequence: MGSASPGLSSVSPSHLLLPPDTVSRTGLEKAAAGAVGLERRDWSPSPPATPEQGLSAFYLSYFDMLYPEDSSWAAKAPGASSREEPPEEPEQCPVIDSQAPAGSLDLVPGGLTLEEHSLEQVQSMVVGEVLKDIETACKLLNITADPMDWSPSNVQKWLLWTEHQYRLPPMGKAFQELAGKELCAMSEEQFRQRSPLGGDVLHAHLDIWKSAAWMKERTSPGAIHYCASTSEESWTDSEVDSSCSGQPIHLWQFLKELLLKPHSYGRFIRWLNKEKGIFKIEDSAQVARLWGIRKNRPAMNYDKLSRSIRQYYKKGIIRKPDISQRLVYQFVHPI
# How it was run: as §1
# [11] = target: T7, ETV7 (Homo sapiens, UniProt Q9Y603 1-341); details: protein: recombinant; tags: N-terminal GST; dsDNA, one strand shown
# T7 sequence: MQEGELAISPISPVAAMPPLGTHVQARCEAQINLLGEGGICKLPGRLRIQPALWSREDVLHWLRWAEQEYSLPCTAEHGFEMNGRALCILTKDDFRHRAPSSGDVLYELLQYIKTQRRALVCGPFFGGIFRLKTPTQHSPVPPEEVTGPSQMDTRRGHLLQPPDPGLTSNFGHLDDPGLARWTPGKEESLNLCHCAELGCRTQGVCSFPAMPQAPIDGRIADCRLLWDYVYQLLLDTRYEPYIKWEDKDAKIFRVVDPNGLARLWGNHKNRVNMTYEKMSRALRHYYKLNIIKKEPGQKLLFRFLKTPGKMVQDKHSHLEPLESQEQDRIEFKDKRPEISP
# How it was run: as §1
# [12] = target: T8, ELF5 (Homo sapiens, UniProt Q9UKW6-2 1-255); details: protein: recombinant; tags: N-terminal GST; dsDNA, one strand shown
# T8 sequence: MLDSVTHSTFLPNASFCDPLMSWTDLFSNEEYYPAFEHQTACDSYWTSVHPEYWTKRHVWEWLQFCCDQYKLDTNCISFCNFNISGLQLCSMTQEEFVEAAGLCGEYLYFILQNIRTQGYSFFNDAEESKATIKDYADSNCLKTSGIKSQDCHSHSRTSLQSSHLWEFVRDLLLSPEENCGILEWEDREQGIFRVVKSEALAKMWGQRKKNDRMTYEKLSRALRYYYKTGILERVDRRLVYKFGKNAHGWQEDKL
# How it was run: as §1
# [13] = target: T9, ETV3 (Homo sapiens, UniProt P41162-2 1-143); details: protein: recombinant; tags: N-terminal GST; dsDNA, one strand shown
# T9 sequence: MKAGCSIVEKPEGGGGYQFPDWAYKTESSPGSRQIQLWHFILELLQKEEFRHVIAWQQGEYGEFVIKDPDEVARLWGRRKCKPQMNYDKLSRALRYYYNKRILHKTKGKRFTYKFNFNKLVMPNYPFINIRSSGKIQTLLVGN
# How it was run: as §1
# [14] = target: ETV6 (Homo sapiens, UniProt P41212 1-452); details: protein: recombinant; tags: N-terminal GST; dsDNA, one strand shown
# How it was run: as §1
# ETV5, sequence (P41161 whole entry, the tested form may be a part): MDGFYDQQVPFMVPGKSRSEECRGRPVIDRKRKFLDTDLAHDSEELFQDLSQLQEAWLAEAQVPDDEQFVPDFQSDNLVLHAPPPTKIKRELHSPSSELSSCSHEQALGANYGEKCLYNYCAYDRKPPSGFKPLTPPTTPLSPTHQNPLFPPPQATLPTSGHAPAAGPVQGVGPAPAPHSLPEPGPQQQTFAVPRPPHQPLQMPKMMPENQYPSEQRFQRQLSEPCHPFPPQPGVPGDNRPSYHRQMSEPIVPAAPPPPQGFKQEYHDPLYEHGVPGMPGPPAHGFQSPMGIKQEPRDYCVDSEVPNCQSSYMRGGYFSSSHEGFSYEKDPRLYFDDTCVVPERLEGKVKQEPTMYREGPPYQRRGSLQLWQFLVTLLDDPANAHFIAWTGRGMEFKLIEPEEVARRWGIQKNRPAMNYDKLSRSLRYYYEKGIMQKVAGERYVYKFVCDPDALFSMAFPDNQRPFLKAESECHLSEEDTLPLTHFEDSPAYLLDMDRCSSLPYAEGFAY
# HSF1, sequence (Q00613 whole entry): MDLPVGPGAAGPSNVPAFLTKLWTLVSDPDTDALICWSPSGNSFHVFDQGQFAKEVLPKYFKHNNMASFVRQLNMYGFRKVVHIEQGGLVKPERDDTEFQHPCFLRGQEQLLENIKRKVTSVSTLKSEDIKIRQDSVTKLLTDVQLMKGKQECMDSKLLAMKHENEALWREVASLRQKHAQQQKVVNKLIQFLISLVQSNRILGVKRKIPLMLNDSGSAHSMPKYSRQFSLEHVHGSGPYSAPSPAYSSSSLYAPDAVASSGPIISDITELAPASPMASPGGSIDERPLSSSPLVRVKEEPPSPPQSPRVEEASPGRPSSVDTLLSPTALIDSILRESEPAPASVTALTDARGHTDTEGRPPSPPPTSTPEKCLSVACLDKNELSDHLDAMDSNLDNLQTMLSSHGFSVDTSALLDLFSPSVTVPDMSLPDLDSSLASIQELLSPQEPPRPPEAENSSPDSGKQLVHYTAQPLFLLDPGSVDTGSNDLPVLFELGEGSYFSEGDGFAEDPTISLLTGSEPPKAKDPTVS
# ETV1, sequence (P50549 whole entry): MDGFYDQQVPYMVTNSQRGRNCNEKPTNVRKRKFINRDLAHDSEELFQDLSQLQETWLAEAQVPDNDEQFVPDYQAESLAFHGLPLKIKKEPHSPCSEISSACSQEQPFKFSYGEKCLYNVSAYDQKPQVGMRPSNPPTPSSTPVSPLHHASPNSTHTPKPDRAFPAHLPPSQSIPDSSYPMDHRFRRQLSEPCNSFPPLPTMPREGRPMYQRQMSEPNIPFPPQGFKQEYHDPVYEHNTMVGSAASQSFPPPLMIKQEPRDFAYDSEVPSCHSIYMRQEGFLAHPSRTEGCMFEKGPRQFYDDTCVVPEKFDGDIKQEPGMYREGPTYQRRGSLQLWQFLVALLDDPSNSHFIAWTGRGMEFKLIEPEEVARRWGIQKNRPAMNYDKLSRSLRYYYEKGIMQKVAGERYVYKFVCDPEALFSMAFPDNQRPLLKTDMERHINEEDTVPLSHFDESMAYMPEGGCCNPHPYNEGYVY
# ETV6, sequence (P41212 whole entry): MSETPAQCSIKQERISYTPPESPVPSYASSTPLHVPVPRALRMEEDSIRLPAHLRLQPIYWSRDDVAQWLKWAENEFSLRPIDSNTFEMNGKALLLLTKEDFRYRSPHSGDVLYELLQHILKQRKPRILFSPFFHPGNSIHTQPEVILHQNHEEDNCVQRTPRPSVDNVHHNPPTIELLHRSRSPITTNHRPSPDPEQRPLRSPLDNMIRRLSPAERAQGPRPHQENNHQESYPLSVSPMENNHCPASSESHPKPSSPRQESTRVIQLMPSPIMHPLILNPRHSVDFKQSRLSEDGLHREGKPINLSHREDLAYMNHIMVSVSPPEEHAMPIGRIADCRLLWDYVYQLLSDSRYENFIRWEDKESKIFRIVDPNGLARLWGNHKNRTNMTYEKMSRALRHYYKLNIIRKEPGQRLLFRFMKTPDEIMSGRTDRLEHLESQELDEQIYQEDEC
# CRX, sequence (O43186 whole entry): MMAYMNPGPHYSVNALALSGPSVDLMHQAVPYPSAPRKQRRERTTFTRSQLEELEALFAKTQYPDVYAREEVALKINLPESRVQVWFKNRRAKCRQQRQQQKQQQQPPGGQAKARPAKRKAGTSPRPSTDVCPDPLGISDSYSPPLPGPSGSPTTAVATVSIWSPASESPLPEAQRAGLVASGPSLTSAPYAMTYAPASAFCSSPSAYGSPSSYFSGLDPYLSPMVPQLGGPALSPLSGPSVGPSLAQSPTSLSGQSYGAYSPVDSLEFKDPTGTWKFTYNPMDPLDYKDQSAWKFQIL
sequence,measurement,setting,value
GAATTA,binding signal,[1],"1.01 fold enrichment (6-mer frequency, TF over GST control)"
same,binding signal,[2],"1.72 fold enrichment (6-mer frequency, TF over GST control)"
same,binding signal,[3],"1.12 fold enrichment (6-mer frequency, TF over GST control)"
same,binding signal,[4],"1.09 fold enrichment (6-mer frequency, TF over GST control)"
same,binding signal,[5],"1.02 fold enrichment (6-mer frequency, TF over GST control)"
same,binding signal,[6],"2.39 fold enrichment (6-mer frequency, TF over GST control)"
same,binding signal,[7],"1.08 fold enrichment (6-mer frequency, TF over GST control)"
same,binding signal,[8],"1.06 fold enrichment (6-mer frequency, TF over GST control)"
same,binding signal,[9],"1.05 fold enrichment (6-mer frequency, TF over GST control)"
same,binding signal,[10],"1.01 fold enrichment (6-mer frequency, TF over GST control)"
same,binding signal,[11],"1.06 fold enrichment (6-mer frequency, TF over GST control)"
same,binding signal,[12],"1.03 fold enrichment (6-mer frequency, TF over GST control)"
same,binding signal,[13],"1.1 fold enrichment (6-mer frequency, TF over GST control)"
same,binding signal,[14],"1.08 fold enrichment (6-mer frequency, TF over GST control)"
